From PubChem BioAssay
Sampled rows, rich in hits. Any-hit rate of the full collection: about 3.4%.
FBW7 activator: human FBW7 E3 ligase activation, primary screen | AlphaScreen FBW7–phospho-cyclin E peptide binding, activator screen | normalized activity (activation), % at 26.1 µM | hit rate 0.13% among 650,000; in the data active = normalized activity above about 1.9%;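 note: purified mutant Fbw7 with reduced substrate affinity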
MITF inh: blocks human microphthalmia-associated transcription factor. O75030. AlphaScreen MITF homodimerization, bead proximity signal. inhibition, % at 2.6 µM. hit rate 0.91% among 650,000; in the data active = inhibition above about 50%;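 note: 0% = vehicle wells with protein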
TEAD-YAP block: TEAD-YAP interaction inhibition | HEK-TIYL cells, TEAD-Gal4/YAP UAS-luciferase luminescence | inhibition, % at 9.12 µM | hit rate 1.4% among 640,000 | AID 1259422; in the data active = inhibition above about 32%;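 note: 0% = median of test compound wells and 100% = reference inhibitor wells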
GPR151 activ: activates the human receptor GPR151 | Q8TDV0 | PathHunter beta-arrestin GPR151 cells, luminescence | activation, % at 11.2 µM | hit rate 1% among 650,000 | AID 1508602; in the data active = activation above about 4.9%;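 note: 0% = median of compound wells and 100% = cells with positive control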
Target sequence (Q8TDV0 whole entry, looked up): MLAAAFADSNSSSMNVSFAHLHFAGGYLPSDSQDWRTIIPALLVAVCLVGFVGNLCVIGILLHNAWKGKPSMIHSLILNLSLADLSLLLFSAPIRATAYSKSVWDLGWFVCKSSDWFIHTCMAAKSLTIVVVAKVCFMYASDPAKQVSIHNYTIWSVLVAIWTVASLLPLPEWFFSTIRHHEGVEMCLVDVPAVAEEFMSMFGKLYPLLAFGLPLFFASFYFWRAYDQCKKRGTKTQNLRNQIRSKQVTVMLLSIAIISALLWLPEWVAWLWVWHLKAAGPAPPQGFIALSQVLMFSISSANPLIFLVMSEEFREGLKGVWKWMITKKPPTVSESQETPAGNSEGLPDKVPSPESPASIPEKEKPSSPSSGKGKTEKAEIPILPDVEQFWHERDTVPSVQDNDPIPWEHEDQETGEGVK
MITF confirm: human MITF inhibition, confirmation. inhibition, % at 2.6 µM. shares compounds with MITF inh. hit rate 16% among 4,700. AlphaScreen MITF homodimerization, biotin/His-MITF beads;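 active = inhibition above a cutoff derived from the DMSO control wells, cut at about 28% in these data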;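 note: 0% = MITF dimer wells with DMSO only; inhibitors lower the bead chemiluminescence by keeping MITF from dimerizing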
AlphaScreen intf2: counter-screen: compounds optically interfering with AlphaScreen. shares compounds with MITF inh. LysRS AlphaScreen counterscreen, signal interference, triplicate. inhibition, % at 2.6 µM. hit rate 7.6% among 4,700. AID 1259376;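 active = inhibition above a cutoff derived from the DMSO control wells, cut at about 30% in these data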
Numbers without * were called inactive.

What do the screens show for `Cc1ccc(SCc2nc3ccccc3c(=O)[nH]2)cc1`?
FBW7 activator: 0; MITF inh: 2; TEAD-YAP block: -27; GPR151 activ: -1

Results for CCOc1cc(CN2CCN(C3CCCCC3)CC2)ccc1OC ?
FBW7 activator: 0; MITF inh: 64*; TEAD-YAP block: -2; GPR151 activ: 0; MITF confirm: 6; AlphaScreen intf2: 18

Results for CN1CCN(CCOCCOc2ccccc2[N+](=O)[O-])CC1 ?
FBW7 activator: 0; MITF inh: 78*; TEAD-YAP block: 3; GPR151 activ: 0; MITF confirm: 7; AlphaScreen intf2: 22

What do the screens show for `COc1cccc(CN2CCN(Cc3ccc(OC)c(Br)c3)CC2)c1`?
FBW7 activator: 0; MITF inh: 66*; TEAD-YAP block: 2; GPR151 activ: 0; MITF confirm: 13; AlphaScreen intf2: 9

How did COc1cc(OC)c(OC)cc1CN1CCN(Cc2ccc(C)cc2C)CC1 do in these assays?
FBW7 activator: -1; MITF inh: 70*; TEAD-YAP block: 1; GPR151 activ: 0; MITF confirm: 8; AlphaScreen intf2: 6

Results for O=C(c1ccccc1F)N1CCN(Cc2ccccc2Br)CC1 ?
FBW7 activator: 0; MITF inh: 54*; TEAD-YAP block: 1; GPR151 activ: 0; MITF confirm: 9; AlphaScreen intf2: 13

Results for CCc1ccc(CN2CCN(C3CCCCC3)CC2)cc1 ?
FBW7 activator: 0; MITF inh: 62*; TEAD-YAP block: 0; GPR151 activ: 0; MITF confirm: -1; AlphaScreen intf2: -1

What do the screens show for `CC1Cc2cc(S(=O)(=O)CCC(=O)Nc3ccccc3)ccc2N1C(=O)C1CC1` (stereo not drawn)?
FBW7 activator: 0; MITF inh: -3; TEAD-YAP block: 5; GPR151 activ: 0

Results for Cc1ccc2oc3c(c(=O)c2c1)C(c1ccncc1)N(CCN1CCOCC1)C3=O (stereo not drawn) ?
FBW7 activator: 0; MITF inh: 3; TEAD-YAP block: -5; GPR151 activ: 3

Results for CC(C(=O)NC12CC3CC(CC(C3)C1)C2)N(C)CCOc1ccccc1 (stereo not drawn) ?
FBW7 activator: 0; MITF inh: 51*; TEAD-YAP block: 2; GPR151 activ: -2; MITF confirm: 5; AlphaScreen intf2: 15

Results for Oc1ccc(/C=N/Nc2ccc3ccccc3n2)c(O)c1O ?
FBW7 activator: -1; MITF inh: 21; TEAD-YAP block: -30; GPR151 activ: -1

What do the screens show for `Cc1ccc(S(=O)(=O)Nc2c(C)cc(O)c(S(=O)(=O)c3ccc(C)cc3)c2C)cc1`?
FBW7 activator: 0; MITF inh: 4; TEAD-YAP block: 3; GPR151 activ: -1

How did O=C(N/N=C/c1ccc([N+](=O)[O-])cc1)c1cc(-c2ccc(Cl)s2)[nH]n1 do in these assays?
FBW7 activator: 0; MITF inh: -17; TEAD-YAP block: 11; GPR151 activ: 3

How did O=C(Nc1cc(F)c(-c2cn[nH]c2)c(F)c1)C1COc2ccccc2O1 (stereo not drawn) do in these assays?
FBW7 activator: 0; MITF inh: 10; TEAD-YAP block: -7; GPR151 activ: 0

What do the screens show for `COc1cccc(C(=O)NC(=S)N2CCN(c3ccc([N+](=O)[O-])cc3)CC2)c1`?
FBW7 activator: 0; MITF inh: 72*; TEAD-YAP block: 2; GPR151 activ: 0; MITF confirm: 5; AlphaScreen intf2: 33*

What do the screens show for `Cc1ccc(NC(=O)CNC(=O)c2ccc(C(C)(C)C)cc2)cc1`?
FBW7 activator: 1; MITF inh: 12; TEAD-YAP block: -9; GPR151 activ: 2

How did Cc1ccc2nc(-c3ccc(Nc4nc(=S)[nH]c5ccccc45)cc3)sc2c1 do in these assays?
FBW7 activator: 0; MITF inh: 1; TEAD-YAP block: 23; GPR151 activ: 0

What do the screens show for `CN1CCN(C(=O)CN(c2cccc(Cl)c2)S(=O)(=O)c2ccc(Cl)cc2)CC1`?
FBW7 activator: 0; MITF inh: 11; TEAD-YAP block: -3; GPR151 activ: 1

How did O=C(c1ccccc1F)N1CCN(Cc2ccc(Cl)cc2)CC1 do in these assays?
FBW7 activator: 0; MITF inh: 56*; TEAD-YAP block: 18; GPR151 activ: -2; MITF confirm: 13; AlphaScreen intf2: 11

How did Cc1ccc(C)n1C(CC(=O)O)c1cccc(Cl)c1 (stereo not drawn) do in these assays?
FBW7 activator: 0; MITF inh: 77*; TEAD-YAP block: 3; GPR151 activ: 0; MITF confirm: 16; AlphaScreen intf2: 7
